“And” between values parts separate entries of the source, which are not always exact repeats. Equal values may be shown once. Results filed as inconclusive are left out. Some compounds were tested as several samples or in several runs, with calls that do not always agree. The source made the active and inactive calls. The call rests on the fitted dose curve; in most records, active means well fitted curve in the direction sought with a large enough effect; inconclusive means small, poorly fitted or top-dose-only effect, or another doubt; inactive means no such curve, though single readings can be large; an effect the other way counts as inactive or inconclusive.
Assays:
C33A = experiment: Primary qHTS to identify gynecologic anti-cancer compounds using libraries of approved drugs and bioactive compounds (AID 1345084); settings: Gynecologic cancer cell panel viability, ATPlite luminescence, 48 h; series mostly up to 57.5 µM; further: nearly all actives have a fitted effect of over 55% in size
Summary of the method: (§1)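 Cells, 1,000 per well, were allowed to settle for 16 h at 37 C before compound addition. Five concentrations were tested for 48 h, and viability was read by ATPlite luminescence after 15 min at room temperature.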

CAOV3 = experiment: as above; settings: Gynecologic cancer cell panel viability, ATPlite luminescence, 48 h; series mostly up to 57.5 µM
Summary of the method: as §1

CASKI = experiment: as above; settings: Gynecologic cancer cell panel viability, ATPlite luminescence, 48 h; series mostly up to 57.5 µM
Summary of the method: as §1

Es-2 = experiment: as above; settings: Gynecologic cancer cell panel viability, ATPlite luminescence, 48 h; series mostly up to 57.5 µM
Summary of the method: as §1

HeLa = experiment: as above; settings: Gynecologic cancer cell panel viability, ATPlite luminescence, 48 h; series mostly up to 57.5 µM
Summary of the method: as §1

Hek293T = experiment: as above; settings: Gynecologic cancer cell panel viability, ATPlite luminescence, 48 h, control line for the selectivity index; series mostly up to 57.5 µM
Summary of the method: as §1

JEG-3 = experiment: as above; settings: Gynecologic cancer cell panel viability, ATPlite luminescence, 48 h; series mostly up to 57.5 µM
Summary of the method: as §1

OV90 = experiment: as above; settings: Gynecologic cancer cell panel viability, ATPlite luminescence, 48 h; series mostly up to 57.5 µM
Summary of the method: as §1

PA-1 = experiment: as above; settings: Gynecologic cancer cell panel viability, ATPlite luminescence, 48 h; series mostly up to 57.5 µM
Summary of the method: as §1

SKOV3 = experiment: as above; settings: Gynecologic cancer cell panel viability, ATPlite luminescence, 48 h; series mostly up to 57.5 µM
Summary of the method: as §1

Tov-21-G = experiment: as above; settings: Gynecologic cancer cell panel viability, ATPlite luminescence, 48 h; series mostly up to 57.5 µM
Summary of the method: as §1

Tov112D = experiment: as above; settings: Gynecologic cancer cell panel viability, ATPlite luminescence, 48 h; series mostly up to 57.5 µM
Summary of the method: as §1

[1] = qHTS assay to identify inhibitors of the type 1 interferon - major histocompatibility complex class I in skeletal muscle: Counter screen cell viability and HiBit confirmation (AID 1347412); settings: iHSKM muscle cells + IFN-b, HiBiT or CellTiter-Glo, 24 h; for activity change, negative = inhibition: at 45.9 µM (top of the series); on all read-outs here: nearly all actives have a fitted effect of over 60% in size
Summary of the method: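 CRISPR HLA-B*08:01-HiBit immortalized human myoblasts (C25cl48) stimulated with 4 ng/ml IFN-beta and compounds (12-point 1:3, top 46 uM final) for 24 h at 37 C. Duplicate plates read by HiBit lytic luminescence or CellTiter Glo ATP.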

[2] = Drug repurposing screens with cells derived from glioblastoma tumor samples (AID 1345199); settings: GBM patient neurospheres viability, ATP luminescence, 48 h; further: nearly all actives have a fitted effect of over 40% in size
Summary of the method: (§2)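 Four patient lines of CD133+ GBM neurospheres were screened at several concentrations; hits were retested in those lines plus three slower-growing GBM lines, using 48-hour treatment and ATP-based viability.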

astro = experiment: as above; settings: viability, ATP luminescence, 48 h; series mostly up to 45.9 µM
Summary of the method: as §2

[3] = at 45.9 µM (top of the series), tumour line B
[4] = at 45.9 µM (top of the series), tumour line D
[5] = at 46 µM (top of the series), tumour line A
[6] = at 46.1 µM (top of the series), tumour line C
On the % scale 0 is the no-effect control and ±100 the full control effect; potency means the concentration at half of the fitted maximal effect.

O=Cc1ccc(O)c(O)c1O
inactive: Potency (C33A) | Potency (CAOV3) | Potency (CASKI) | Potency (Es-2) | Potency (HeLa) | Potency (Hek293T) | Potency (JEG-3) | Potency (OV90) | Potency (PA-1) | Potency (SKOV3) | Potency (Tov-21-G) | Potency (Tov112D)

COC(=O)C1=C(C)NC(C)=C(C(=O)OC)C1c1cccc(NC(=O)NCCCN2CCC(c3cccc(OC)c3)CC2)c1
inactive: Potency (C33A) | Potency (Es-2) | Potency (HeLa) | Potency (Hek293T) | Potency (Tov-21-G) | activity change, negative = inhibition ([1]; HiBiT) -3.18% | activity change, negative = inhibition ([1]; Viability) -19.5%

CC1(C)C[C@@H]1C(=O)N/C(=C\CCCCSC[C@H](N)C(=O)O)C(=O)O
inactive: activity, negative = cell killing [2, 3] -13% and -12.1% | activity, negative = cell killing [2, 4] 1.02% and -4.66% | activity, negative = cell killing [2, 5] -10.2% and -10.8% | activity, negative = cell killing [2, 6] -10.6% and -17.9% | Potency (astro)

Cc1onc(-c2c(F)cccc2Cl)c1C(=O)N[C@@H]1C(=O)N2[C@@H]1SC(C)(C)[C@@H]2C(=O)O
inactive: Potency (CAOV3) | Potency (CASKI) | Potency (Es-2) | Potency (HeLa) | Potency (Hek293T) | Potency (JEG-3) | Potency (OV90) | Potency (PA-1) | Potency (SKOV3) | Potency (Tov-21-G) | Potency (Tov112D) | activity, negative = cell killing [2, 3] -10.7% and -14.2% | activity, negative = cell killing [2, 4] 14.3% and -22.2% | activity, negative = cell killing [2, 5] -14.1% and -18% | activity, negative = cell killing [2, 6] 9.01% and 7.31% | Potency (astro)

CCN(CC)CCCCNc1ncc2cc(-c3c(Cl)cccc3Cl)c(NC(=O)NC(C)(C)C)nc2n1
inactive: Potency (JEG-3)
active: Potency (OV90) 7940 nM | Potency (PA-1) 631 nM

COc1cc(/C=C/C(=O)CC(=O)/C=C/c2ccc(O)c(OC)c2)ccc1O
inactive: activity, negative = cell killing [2, 3] -25.8% | activity, negative = cell killing [2, 4] -25.7% | activity, negative = cell killing [2, 6] -20.1%
active: Potency ([2]; tumour line A) 12600 nM

CCCCC[C@H](O)/C=C/[C@@H]1[C@@H](C/C=C\CCCC(=O)O)[C@@H](O)C[C@H]1O
inactive: activity, negative = cell killing ([2]; at 20 µM (top of the series), tumour line C) -5.83% | activity, negative = cell killing ([2]; at 21.2 µM (top of the series), tumour line B) 0.321% | activity, negative = cell killing ([2]; at 21.2 µM (top of the series), tumour line D) -15.4% | activity, negative = cell killing [2, 3] 1.47% | activity, negative = cell killing [2, 4] -6.45% | activity, negative = cell killing [2, 5] -9.88% | activity, negative = cell killing [2, 6] -1.95% | Potency (astro)

CCCSc1ccc2nc(NC(=O)OC)[nH]c2c1
active: Potency (Es-2) 3550 nM | Potency (HeLa) 2000 nM | Potency (Hek293T) 891 nM | Potency (PA-1) 1580 nM | Potency (SKOV3) 2240 nM | Potency (Tov-21-G) 2000 nM | Potency (Tov112D) 1120 nM | Potency (astro) 501 nM

N#C/C(=C\c1ccc(-c2cc(Cl)ccc2Cl)o1)C(=O)Nc1cccc2ncccc12
inactive: activity change, negative = inhibition ([1]; Viability) -18.8%

O=C1C(SCCO)=C(SCCO)C(=O)c2ccccc21
active: Potency ([1]; HiBiT) 2790 nM | Potency ([1]; Viability) 4970 nM

CC(=O)[C@]1(O)Cc2c(O)c3c(c(O)c2[C@@H](O[C@H]2C[C@H](N)[C@H](O)[C@H](C)O2)C1)C(=O)c1c(O)cccc1C3=O
active: Potency (astro) 501 nM and 562 nM

O=[N+]([O-])c1ccc2c(c1)S(=O)(=O)C=C2
active: Potency ([1]; HiBiT) 1760 nM

COc1ccc(/C=C2\COc3ccc(C)cc3C2=O)cc1O
active: Potency ([1]; HiBiT) 14000 nM
inactive: activity change, negative = inhibition ([1]; Viability) -21.6%

From PubChem BioAssay (NCATS)
